For eight compounds, growth results are on record in PubChem BioAssay (NCI).

Among the test systems are K-562 leukemia; MALME-3M melanoma; MDA-MB-231 breast; SF-268 CNS; SF-295 CNS; SF-539 CNS; UACC-257 melanoma; M14 melanoma; HCT-15 colon; HT29 colon; SNB-75 CNS; SNB-19 CNS; U251 CNS; PC-3 prostate; SK-MEL-5 melanoma; UACC-62 melanoma; LOX IMVI melanoma; SK-MEL-2 melanoma; SK-MEL-28 melanoma.
Common to all, as to assay: NCI-60 one-dose screen, 48 h (100 = growth as untreated, 0 = no growth, -100 = all killed)
Settings in all cases: 10 µM

Compounds without any hit were thinned out: in the full panel of roughly 83,000, 20% have a hit.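 Single-dose data. Exposure time 48 hours. Values below 10 considered active.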 Values without a mark were called inactive. The source made the active and inactive calls.

On to `COc1cc(C(=C2O[C@@H]([C@H]3COC(C)(C)O3)[C@H]3OC(C)(C)O[C@@H]23)c2cc(OC)c(OC)c(OC)c2)cc(OC)c1OC`, for which the growth in the test on K-562 leukemia was 91.8%; with MALME-3M melanoma, 123%; with MDA-MB-231 breast, 91.6%; in the test on SF-268 CNS, 113%; in the test with SF-295 CNS, 110%; in the test on SF-539 CNS it was 111%. Besides, the growth with UACC-257 melanoma was 105%; in the test with M14 melanoma it was 106%; in the test on HCT-15 colon, 103%; in the test on HT29 colon, 114%; in the test with SNB-75 CNS, 99.8%; in the test with SNB-19 CNS it was 109%. For the same compound, the growth was 107% in the test on U251 CNS; 90% with PC-3 prostate; 105% in the test on SK-MEL-5 melanoma; 100% with UACC-62 melanoma; 99.1% in the test with LOX IMVI melanoma; 158% with SK-MEL-2 melanoma.

In the case of `COc1cc(/C=N/NC(=O)c2ccccc2Nc2ccnc(C(F)(F)F)c2)ccc1O`, the growth with K-562 leukemia is 90.4%; with MALME-3M melanoma, 121%; in the test on MDA-MB-231 breast, 112%; with SF-268 CNS, 105%; in the test on SF-295 CNS, 114%; in the test with SF-539 CNS, 112%. The growth in the test on UACC-257 melanoma is 126%; in the test with M14 melanoma it was 89.7%; with HCT-15 colon, 106%; in the test with HT29 colon, 118%; in the test with SNB-75 CNS, 94.1%; in the test with SNB-19 CNS, 93.2%. The growth with U251 CNS is 106%; in the test with PC-3 prostate, 111%; with SK-MEL-5 melanoma, 106%; in the test on UACC-62 melanoma, 115%; with LOX IMVI melanoma, 114%; in the test with SK-MEL-28 melanoma, 118%. In addition, the growth in the test with SK-MEL-2 melanoma was 113%.

`N=c1nc(N)ncn1-c1ccccc1`: the growth in the test with K-562 leukemia is 93.5%; in the test on MALME-3M melanoma it was 110%; in the test with MDA-MB-231 breast, 96.1%; in the test with SF-268 CNS, 108%; with SF-295 CNS it was 97.8%; with SF-539 CNS it was 96.4%. Besides, the growth in the test on UACC-257 melanoma was 97.1%; with M14 melanoma, 106%; in the test on HCT-15 colon, 99.1%; with HT29 colon, 96.4%; in the test with SNB-75 CNS, 86.5%; in the test on U251 CNS, 95.1%. Besides, the growth in the test on PC-3 prostate was 96.8%; with SK-MEL-5 melanoma, 102%; in the test on UACC-62 melanoma, 93.5%; with LOX IMVI melanoma, 94.9%; with SK-MEL-2 melanoma, 106%.

Take `O=C(Cc1csc2nc(-c3ccc(Cl)cc3)cn12)N/N=C/c1ccccc1O`: the growth in the test with K-562 leukemia is 41%; in the test with MALME-3M melanoma it was 74.5%; in the test on MDA-MB-231 breast, 35.5%; with SF-268 CNS it was 37.9%; in the test with SF-295 CNS, 37.6%; in the test with SF-539 CNS, 67.3%. The growth with UACC-257 melanoma was 46.5%; in the test with M14 melanoma, 47.1%; in the test on HT29 colon, 82.1%; with SNB-75 CNS, 68.6%; in the test with SNB-19 CNS it was 60.8%; in the test with U251 CNS, 42.2%. Also, the growth in the test with PC-3 prostate is 55.2%; with SK-MEL-5 melanoma, 45.8%; in the test on UACC-62 melanoma, 46%; in the test with LOX IMVI melanoma it was 38.6%; in the test with SK-MEL-2 melanoma, 75.8%.

In the case of `CCN(CC)CCCOCCCNc1cc(OC)cc2cccnc12`, the growth in the test with K-562 leukemia is 94.3%; in the test on MALME-3M melanoma, 104%; with MDA-MB-231 breast, 78%; in the test with SF-268 CNS, 96.7%; in the test on SF-295 CNS it was 101%; with SF-539 CNS, 108%. Besides, the growth in the test with UACC-257 melanoma is 83.1%; in the test on M14 melanoma, 106%; in the test with HCT-15 colon it was 102%; with HT29 colon, 96.1%; in the test with SNB-75 CNS, 94.7%; in the test with SNB-19 CNS, 91.4%. For the same compound, the growth in the test with U251 CNS is 91.5%; with PC-3 prostate, 86.6%; in the test on SK-MEL-5 melanoma, 96.4%; in the test on UACC-62 melanoma it was 82.1%; in the test with LOX IMVI melanoma it was 90.2%; in the test with SK-MEL-28 melanoma, 103%. Moreover, the growth with SK-MEL-2 melanoma is 107%.

Regarding `CCN(CC)CCC(CNc1c(C)cnc2cc(Cl)ccc12)c1ccc(Cl)cc1` (centres undefined), the growth is 7.15% (active) in the test on K-562 leukemia; -57.9% (active) in the test on MALME-3M melanoma; 27.3% in the test with MDA-MB-231 breast; 67.5% in the test with SF-268 CNS; 51.4% in the test with SF-295 CNS; -52.3% (active) with SF-539 CNS. Besides, the growth with UACC-257 melanoma was -58.3% (active); in the test with M14 melanoma, -67.3% (active); in the test on HCT-15 colon it was 35%; with HT29 colon, 14.8%; with SNB-75 CNS, 65.3%; in the test with SNB-19 CNS it was 68.1%. In addition, the growth in the test on U251 CNS was 48.6%; in the test with PC-3 prostate, 55.9%; with SK-MEL-5 melanoma, -94.2% (active); in the test on UACC-62 melanoma it was -28.8% (active); in the test with LOX IMVI melanoma, 33.6%; with SK-MEL-2 melanoma it was 92.8%.

As for `CC/C(=N\N=C(/CC)c1ccc(Br)cc1)c1ccc(Br)cc1`, the growth with K-562 leukemia was 109%; in the test with MALME-3M melanoma it was 90.5%; in the test with MDA-MB-231 breast it was 103%; in the test on SF-268 CNS, 103%; with SF-295 CNS, 93.9%; in the test with SF-539 CNS it was 99.3%. Moreover, the growth in the test with UACC-257 melanoma is 108%; in the test with M14 melanoma it was 98.3%; with HCT-15 colon, 85.4%; in the test with HT29 colon, 74.1%; in the test with SNB-75 CNS, 89.9%; with SNB-19 CNS it was 108%. Moreover, the growth with U251 CNS was 105%; in the test with PC-3 prostate, 94.2%; with SK-MEL-5 melanoma, 104%; with UACC-62 melanoma, 87.9%; with LOX IMVI melanoma, 98.7%; in the test on SK-MEL-28 melanoma, 104%. For the same compound, the growth in the test with SK-MEL-2 melanoma was 97.3%.

`COc1ccc2c(c1)[n+]([O-])c(C#N)c(NC(=O)c1ccco1)[n+]2[O-]`: the growth in the test with K-562 leukemia is 92.8%; with MALME-3M melanoma, 103%; in the test with MDA-MB-231 breast it was 92.3%; in the test on SF-268 CNS it was 107%; in the test with SF-295 CNS, 99.9%; with SF-539 CNS, 107%. Further, the growth in the test with M14 melanoma was 104%; with HCT-15 colon, 99%; in the test with HT29 colon, 101%; with SNB-75 CNS, 110%; with SNB-19 CNS it was 95.6%; in the test on U251 CNS it was 98.5%. The growth in the test on PC-3 prostate is 179%; in the test with SK-MEL-5 melanoma, 79.3%; in the test on UACC-62 melanoma, 98.2%; with LOX IMVI melanoma, 95.1%; with SK-MEL-2 melanoma, 101%.
